Data from PubChem BioAssay (Tox21).
Records with an inconclusive call do not appear. Entries that show only a call come without a potency. A number with no mark means an inactive call. Active and inactive are the calls of the source. The call rests on the fitted dose curve; in most records, active means well fitted curve in the direction sought with a large enough effect in the repeat runs; inconclusive means weak or mixed curves; inactive means no such curve, though single readings can be large; an effect the other way counts as inactive or inconclusive.

Legend:
[1] = A CellTox Green Cytotoxicity Assay to monitor cytotoxicity in HepG2 cells - 16 hour (AID 1224876); further: nearly all actives have a fitted effect of over 45% in size; further: potency means the concentration at half of the fitted maximal effect
Method in brief: (§1)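 Real-time, homogeneous cytotoxicity readout: dead-cell DNA staining by CellTox Green in HepG2 monolayers, fluorescence measured at timed intervals up to 40 h of continuous compound exposure.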

[2] = A CellTox Green Cytotoxicity Assay to monitor cytotoxicity in HepG2 cells - 40 hour (AID 1224879); further: nearly all actives have a fitted effect of over 40% in size; further: potency means the concentration at half of the fitted maximal effect
Method in brief: as §1

[3] = qHTS RealTime-Glo MT Cell Viability Assay in HEK293 cells - 0 hour (AID 1224880); further: nearly all actives have a fitted effect of over 45% in size; further: potency means the concentration at half of the fitted maximal effect
Method in brief: (§2)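 Nonlytic bioluminescent viability monitoring. HEK293 at 600 cells/well with reagent; 5 h settle; compound transfer by pintool; plates held at 37 C and read at set time points.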

[4] = qHTS RealTime-Glo MT Cell Viability Assay in HepG2 cells - 8 hour (AID 1224873); further: nearly all actives have a fitted effect of over 55% in size
Method in brief: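 Real-time viability: cells seeded at 600 per well together with NanoLuc and cell-permeant prosubstrate, compounds added after 5 h incubation. Luminescence tracked at 0, 8, 16, 24, 32 and 40 h of exposure.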

[5] = A CellTox Green Cytotoxicity Assay to monitor cytotoxicity in HEK293 cells - 24 hour (AID 1224875); further: nearly all actives have a fitted effect of over 45% in size; further: potency means the concentration at half of the fitted maximal effect
Method in brief: (§3)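 Cytotoxicity was tracked continuously in HEK293 cells by a DNA-binding dye excluded from viable cells. Compounds were transferred in DMSO 5 h after seeding; fluorescence was recorded at intervals up to 40 h.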

[6] = qHTS RealTime-Glo MT Cell Viability Assay in HepG2 cells - 32 hour (AID 1224877); further: nearly all actives have a fitted effect of over 55% in size
Method in brief: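 HepG2 cells (600/well) were dispensed with RealTime-Glo reagents, incubated 5 h at 37 °C, then treated with compounds in DMSO for up to 40 h. Nonlytic NanoLuc luminescence reflecting viable cells was read at each stated time point.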

[7] = A CellTox Green Cytotoxicity Assay to monitor cytotoxicity in HEK293 cells - 32 hour (AID 1224881); further: nearly all actives have a fitted effect of over 40% in size; further: potency means the concentration at half of the fitted maximal effect
Method in brief: as §3

[8] = A CellTox Green Cytotoxicity Assay to monitor cytotoxicity in HepG2 cells - 24 hour (AID 1224878); further: nearly all actives have a fitted effect of over 45% in size; further: potency means the concentration at half of the fitted maximal effect
Method in brief: as §1

[9] = qHTS RealTime-Glo MT Cell Viability Assay in HEK293 cells - 40 hour (AID 1224874); conditions: RealTime-Glo luminescence; max response: active compounds read low; further: nearly all actives have a fitted effect of over 50% in size; further: potency means the concentration at half of the fitted maximal effect
Method in brief: as §2

Compound | Potency [1] | Potency [2] | Potency [3] | Potency [4] | Potency [5] | Potency [6] | Potency [7] | Potency [8] | Potency [9] | max response [9] [%]
C=CC(=O)OCCOCCOC(=O)C=C | inactive | 49.2 µM (active) | inactive |  |  |  |  |  |  | 
CCCCc1nc2cccnc2n1Cc1ccc(-c2ccccc2-c2nnn[nH]2)cc1 | inactive | inactive | 21.9 µM (active) | inactive | inactive | inactive |  |  |  | 
CCN(CC)CCOC(=O)C(c1ccccc1)C1CCCCC1 (centres undefined) |  | 21.3 µM (active) | inactive | inactive | 23.9 µM (active) |  | 23.9 µM (active) |  |  | 
CC(C)(O)c1ccc(CNC(=O)c2cccnc2Oc2ccc(F)cc2)cc1 | inactive | inactive | inactive | inactive | inactive | inactive | inactive | inactive |  | 
COc1ccc(S(=O)(=O)N2C(=O)[C@@](c3ccccc3OC)(N3C[C@H](O)C[C@H]3C(=O)N(C)C)c3cc(Cl)ccc32)c(OC)c1 | inactive | inactive | inactive |  |  |  |  | inactive | 49 µM (active) | 
Cc1cccc(Nc2ccccc2)c1 | 43.6 µM (active) | 38.9 µM (active) | inactive |  | 38.9 µM (active) | inactive |  | 38.9 µM (active) |  | -10.8
